Measured values: PubChem BioAssay (NCI)
The panel holds about 83,000 compounds, 20% with a hit somewhere; the sample as a whole holds those more often.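 Single-concentration screen, 48 h exposure, 96-well plates. Endpoint: percent growth. Below 10 = active.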 A number with no mark means an inactive call. Calls of active or inactive are those of the source.

system: HCT-15 colon; experiment: NCI-60 one-dose screen, 48 h (100 = growth as untreated, 0 = no growth, -100 = all killed); details: 10 µM unless noted

Row | Compound | growth
1 | COc1ccc2c(CCCCC(c3ccccc3)c3ccccc3)c3[n+](cc2c1OC)CCc1cc2c(cc1-3)OCO2 | -47% (active)
2 | CCN1CCN(c2cc(C)nc(N(CCCNc3ccnc4cc(Cl)ccc34)Cc3ccc4c(c3)OCO4)n2)CC1 | 1.33% (active)
3 | O=C(Nc1ccc(C(=O)Nc2ccc(C3=NCCCN3)cc2)cc1)Nc1ccc(C2=NCCCN2)cc1 | 100%
4 | CCOC(=O)C1=C(C)N=C2Sc3cc(OC(F)(F)F)ccc3N2[C@H]1c1ccccn1 | 13.7%
5 | Nc1c2c(c(O)c3c1=C(CO)C=N3)=NCCS2 | -87.1% (active)
6 | C[C@@H](C[C@H](CCO)c1cc(C(F)(F)F)cc(C(F)(F)F)c1)c1ccc2ccccc2c1 | 76.7%
7 | CN(N)c1nc2sc3c(c2c(=O)[nH]1)CCCC3 | 99.6%
8 | Cc1cc(N(CCNc2ccnc3cc(Cl)ccc23)Cc2ccc3c(c2)OCO3)nc(N2CCN(C)CC2)n1 | 0.627% (active)
9 | C[N+](C)(CCOC(c1ccccc1)c1ccccc1)CC(=O)OCc1ccccc1 | 99.3%
10 | CC1(/C=N/NC(N)=S)NC(=O)NC1=O (stereo not drawn) | 104%
11 | [2H]C1([2H])[C@H](C)O[C@H](C)C([2H])([2H])N1c1ccc(NC(=O)c2cccc(-c3ccc(OC(F)(F)F)cc3)c2C)cn1 | 84.2%
12 | N#Cc1cc2[nH]c3ccc(OC(F)(F)F)cc3c2oc1=O | 58.8%
13 | COc1ccc2c(c1OC)C(=O)O[C@@H]2[C@H]1c2c(c(C#CC#Cc3ccc(F)c(F)c3)c3c(c2OC)OCO3)CCN1C | 56.8%
14 | CCC1(/C=N/NC(N)=S)NC(=O)NC1=O (stereo not drawn) | 107%
15 | CC(C)C1CCC(C)C(C2(C#N)C(N)=NC(N)=C2C#N)C1=O (stereo not drawn) | 101%
16 | NC(=O)c1n[nH]n2c1nc(=O)c1c3c(sc12)CCCC3 | 107%
17 | CCOC(=O)C1=C(C)NC(=O)NC1c1cc(=O)oc2ccc(C)cc12 (stereo not drawn) | 104%
18 | C=CC(=O)N(C)[C@H]1C[C@H]2OC(C)(C1OC)n1c3ccccc3c3c4c(c5c6ccccc6n2c5c31)C(=O)NC4 (stereo partly drawn) | -46.5% (active)
19 | Cc1cc2c(-c3nc4ccccn4c3Nc3cccc4ccccc34)c(O)c(O)cc2c(O)c1-c1c(C)cc2c(-c3nc4ccccn4c3Nc3cccc4ccccc34)c(O)c(O)cc2c1O | 41.4%
20 | N#CC1(C#N)C(c2cccs2)NC(c2cccs2)C1(C#N)C#N (stereo not drawn) | 94.5%

Row | Compound | growth
21 | CC1CCC(n2cnc3c(Cl)ncnc32)O1 (stereo not drawn) | 103%
22 | Oc1ccc(/C=N/Nc2nnc(N/N=C/c3ccc(O)cc3O)c3ccccc23)c(O)c1 | 7.14% (active)
23 | CCc1ccc(/C=C/c2ccc(O)c3ncccc23)[n+](C)c1 | 85%
24 | COc1ccc(OC)c(NC2=C(SCCc3ccccc3)C(=O)c3ccccc3C2=O)c1 | 64.2%
25 | CCN1/C(=C/C=C/c2n(-c3ccccc3)c3ccc(-c4nc5ccccc5s4)cc3[n+]2CC)N(c2ccccc2)c2ccc(-c3nc4ccccc4s3)cc21 | 14.9%
26 | COC(=O)c1[nH]cnc1/N=N/N(C)CCO | 109%
27 | O=C1CC(c2ccc(Cl)cc2)c2ncn(-c3cccc(Cl)c3)c2N1 (stereo not drawn) | 27.7%
28 | COC(=O)CC[C@@H](C)[C@H]1CC[C@H]2C3CC[C@@H]4C[C@@H]5CC[C@]4(C)[C@@]3(O5)[C@H](Br)[C@@H](Br)[C@]12C (stereo partly drawn) | 97.3%
29 | CC(=O)OCCC/C(=C\c1ccc2ccccc2c1)[N+](=O)[O-] | -69.4% (active)
30 | COc1cc(-c2cc(-c3ccc(Nc4ccnc5cc(Cl)ccc45)cc3)nc(N3CCOCC3)n2)cc(OC)c1OC | -29.8% (active)
31 | CCOC(=O)Sc1ncnc2nc[nH]c12 | 82.5%
32 | COc1cc2c3c(c1)nc(C)n3CCC2 | 98.2%
33 | CCCCCCCC(=O)SCC/C=C/[C@@H]1CC(=O)NCc2cccc(n2)C2=N[C@@](C)(CS2)C(=O)N[C@@H](C(C)C)C(=O)N1 | 75.3%
34 | COc1ccc2c(CCc3ccc(Cl)cc3)c3[n+](cc2c1OC)CCc1cc2c(cc1-3)OCO2 | 111%
35 | CC(=O)C(C(C)=O)C(c1ccccc1)C(C(C)=O)C(C)=O | 100%
36 | Cc1ccc(NC(=O)NC(=O)CSc2nc3ccccc3nc2C)cc1 | 89%
37 | Cc1cc(N(CCNc2ccnc3cc(Cl)ccc23)Cc2ccc3c(c2)OCO3)nc(N2CCCC2)n1 | 0.301% (active)
38 | O=C(Nc1ccc(C2=NCCCN2)cc1)c1ccc(C(=O)Nc2ccc(C3=NCCCN3)cc2)nc1 | 108%
39 | COC(=O)C1=C(C(=O)OC)C23C=C(C)C1C2=C(C)C1(CC1)[C@@](C)(O)C3=O (stereo partly drawn) | 6.97% (active)

system: HT29 colon; experiment: as above; details: 10 µM unless noted

Row | Compound | growth
40 | COc1ccc2c(CCCCC(c3ccccc3)c3ccccc3)c3[n+](cc2c1OC)CCc1cc2c(cc1-3)OCO2 | -73.7% (active)
41 | CCN1CCN(c2cc(C)nc(N(CCCNc3ccnc4cc(Cl)ccc34)Cc3ccc4c(c3)OCO4)n2)CC1 | -12.2% (active)
42 | O=C(Nc1ccc(C(=O)Nc2ccc(C3=NCCCN3)cc2)cc1)Nc1ccc(C2=NCCCN2)cc1 | 92.8%
43 | CCOC(=O)C1=C(C)N=C2Sc3cc(OC(F)(F)F)ccc3N2[C@H]1c1ccccn1 | 39.2%
44 | Nc1c2c(c(O)c3c1=C(CO)C=N3)=NCCS2 | -20.9% (active)
45 | C[C@@H](C[C@H](CCO)c1cc(C(F)(F)F)cc(C(F)(F)F)c1)c1ccc2ccccc2c1 | 71.2%
46 | CN(N)c1nc2sc3c(c2c(=O)[nH]1)CCCC3 | 90.4%
47 | Cc1cc(N(CCNc2ccnc3cc(Cl)ccc23)Cc2ccc3c(c2)OCO3)nc(N2CCN(C)CC2)n1 | 0.16% (active)
48 | C[N+](C)(CCOC(c1ccccc1)c1ccccc1)CC(=O)OCc1ccccc1 | 101%
49 | CC1(/C=N/NC(N)=S)NC(=O)NC1=O (stereo not drawn) | 93.3%
50 | [2H]C1([2H])[C@H](C)O[C@H](C)C([2H])([2H])N1c1ccc(NC(=O)c2cccc(-c3ccc(OC(F)(F)F)cc3)c2C)cn1 | 61.2%
51 | N#Cc1cc2[nH]c3ccc(OC(F)(F)F)cc3c2oc1=O | 79.6%
52 | COc1ccc2c(c1OC)C(=O)O[C@@H]2[C@H]1c2c(c(C#CC#Cc3ccc(F)c(F)c3)c3c(c2OC)OCO3)CCN1C | 92.3%
53 | CCC1(/C=N/NC(N)=S)NC(=O)NC1=O (stereo not drawn) | 94.9%
54 | CC(C)C1CCC(C)C(C2(C#N)C(N)=NC(N)=C2C#N)C1=O (stereo not drawn) | 96.2%
55 | NC(=O)c1n[nH]n2c1nc(=O)c1c3c(sc12)CCCC3 | 106%
56 | CCOC(=O)C1=C(C)NC(=O)NC1c1cc(=O)oc2ccc(C)cc12 (stereo not drawn) | 95.2%
57 | C=CC(=O)N(C)[C@H]1C[C@H]2OC(C)(C1OC)n1c3ccccc3c3c4c(c5c6ccccc6n2c5c31)C(=O)NC4 (stereo partly drawn) | 3.17% (active)
58 | Cc1cc2c(-c3nc4ccccn4c3Nc3cccc4ccccc34)c(O)c(O)cc2c(O)c1-c1c(C)cc2c(-c3nc4ccccn4c3Nc3cccc4ccccc34)c(O)c(O)cc2c1O | 27.5%
59 | N#CC1(C#N)C(c2cccs2)NC(c2cccs2)C1(C#N)C#N (stereo not drawn) | 103%

Row | Compound | growth
60 | CC1CCC(n2cnc3c(Cl)ncnc32)O1 (stereo not drawn) | 110%
61 | Oc1ccc(/C=N/Nc2nnc(N/N=C/c3ccc(O)cc3O)c3ccccc23)c(O)c1 | -35.3% (active)
62 | CCc1ccc(/C=C/c2ccc(O)c3ncccc23)[n+](C)c1 | 50.9%
63 | COc1ccc(OC)c(NC2=C(SCCc3ccccc3)C(=O)c3ccccc3C2=O)c1 | 106%
64 | CCN1/C(=C/C=C/c2n(-c3ccccc3)c3ccc(-c4nc5ccccc5s4)cc3[n+]2CC)N(c2ccccc2)c2ccc(-c3nc4ccccc4s3)cc21 | 10.8%
65 | COC(=O)c1[nH]cnc1/N=N/N(C)CCO | 108%
66 | O=C1CC(c2ccc(Cl)cc2)c2ncn(-c3cccc(Cl)c3)c2N1 (stereo not drawn) | 28.8%
67 | COC(=O)CC[C@@H](C)[C@H]1CC[C@H]2C3CC[C@@H]4C[C@@H]5CC[C@]4(C)[C@@]3(O5)[C@H](Br)[C@@H](Br)[C@]12C (stereo partly drawn) | 81.6%
68 | CC(=O)OCCC/C(=C\c1ccc2ccccc2c1)[N+](=O)[O-] | -29.8% (active)
69 | COc1cc(-c2cc(-c3ccc(Nc4ccnc5cc(Cl)ccc45)cc3)nc(N3CCOCC3)n2)cc(OC)c1OC | -21.8% (active)
70 | CCOC(=O)Sc1ncnc2nc[nH]c12 | 59.6%
71 | COc1cc2c3c(c1)nc(C)n3CCC2 | 97.2%
72 | CCCCCCCC(=O)SCC/C=C/[C@@H]1CC(=O)NCc2cccc(n2)C2=N[C@@](C)(CS2)C(=O)N[C@@H](C(C)C)C(=O)N1 | -6.83% (active)
73 | COc1ccc2c(CCc3ccc(Cl)cc3)c3[n+](cc2c1OC)CCc1cc2c(cc1-3)OCO2 | 43.1%
74 | CC(=O)C(C(C)=O)C(c1ccccc1)C(C(C)=O)C(C)=O | 98.5%
75 | Cc1ccc(NC(=O)NC(=O)CSc2nc3ccccc3nc2C)cc1 | 67.5%
76 | Cc1cc(N(CCNc2ccnc3cc(Cl)ccc23)Cc2ccc3c(c2)OCO3)nc(N2CCCC2)n1 | -10.2% (active)
77 | O=C(Nc1ccc(C2=NCCCN2)cc1)c1ccc(C(=O)Nc2ccc(C3=NCCCN3)cc2)nc1 | 109%
78 | COC(=O)C1=C(C(=O)OC)C23C=C(C)C1C2=C(C)C1(CC1)[C@@](C)(O)C3=O (stereo partly drawn) | -0.501% (active)
